# Measurements taken from ChEMBL document CHEMBL1961873, “Compounds: GSK PKIS; Assays: Nanosyn kinase panel” (2012).
# How the values were obtained:
# [1] = target: Serine/threonine-protein kinase MARK2 (Homo sapiens) (UniProt Q7KZI7); settings: at 1 µM
# [2] = target: PAS domain-containing serine/threonine-protein kinase (Homo sapiens) (UniProt Q96RG2); settings: at 0.1 µM
# [3] = target: PAS domain-containing serine/threonine-protein kinase (Homo sapiens) (UniProt Q96RG2); settings: at 1 µM
# [4] = target: Phosphorylase b kinase gamma catalytic chain, skeletal muscle/heart isoform (Homo sapiens) (UniProt Q16816); settings: at 0.1 µM
# [5] = target: Phosphorylase b kinase gamma catalytic chain, skeletal muscle/heart isoform (Homo sapiens) (UniProt Q16816); settings: at 1 µM
# [6] = target: T1, Phosphorylase b kinase gamma catalytic chain, liver/testis isoform (Homo sapiens) (UniProt P15735); settings: at 0.1 µM
# T1 sequence (whole entry): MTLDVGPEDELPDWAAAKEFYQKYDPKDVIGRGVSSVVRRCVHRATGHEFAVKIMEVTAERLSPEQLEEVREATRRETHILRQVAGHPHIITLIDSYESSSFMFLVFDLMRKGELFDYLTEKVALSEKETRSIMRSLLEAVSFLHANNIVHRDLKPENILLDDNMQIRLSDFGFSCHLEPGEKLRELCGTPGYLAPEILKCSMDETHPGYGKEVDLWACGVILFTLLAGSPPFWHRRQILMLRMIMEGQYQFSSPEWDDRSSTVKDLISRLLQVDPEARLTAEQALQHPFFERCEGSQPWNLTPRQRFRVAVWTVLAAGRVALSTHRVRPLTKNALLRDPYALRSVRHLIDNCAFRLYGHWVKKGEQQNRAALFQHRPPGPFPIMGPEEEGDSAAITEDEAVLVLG
# [7] = target: T1, Phosphorylase b kinase gamma catalytic chain, liver/testis isoform (Homo sapiens); settings: at 1 µM
# [8] = target: Serine/threonine-protein kinase pim-1 (Homo sapiens) (UniProt P11309); settings: at 0.1 µM
# [9] = target: Serine/threonine-protein kinase pim-1 (Homo sapiens) (UniProt P11309); settings: at 1 µM
# [10] = target: Serine/threonine-protein kinase pim-2 (Homo sapiens) (UniProt Q9P1W9); settings: at 0.1 µM;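 further: reported value is the mean percent inhibition of PIM2, measured in the GSK PKIS kinase inhibitor set screen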
# Sequence of Serine/threonine-protein kinase pim-2 (Homo sapiens) (Q9P1W9 whole entry, looked up): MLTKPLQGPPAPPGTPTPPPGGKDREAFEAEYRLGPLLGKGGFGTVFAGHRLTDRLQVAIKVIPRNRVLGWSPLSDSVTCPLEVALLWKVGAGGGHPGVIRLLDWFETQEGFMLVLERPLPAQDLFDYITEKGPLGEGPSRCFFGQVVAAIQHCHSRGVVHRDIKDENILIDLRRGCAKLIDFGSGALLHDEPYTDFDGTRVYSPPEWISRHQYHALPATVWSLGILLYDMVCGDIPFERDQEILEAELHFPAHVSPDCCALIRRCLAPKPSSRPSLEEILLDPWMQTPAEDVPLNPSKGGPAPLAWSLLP
# Sequence of PAS domain-containing serine/threonine-protein kinase (Homo sapiens) (Q96RG2 whole entry, the tested form may be a part, canonical isoform): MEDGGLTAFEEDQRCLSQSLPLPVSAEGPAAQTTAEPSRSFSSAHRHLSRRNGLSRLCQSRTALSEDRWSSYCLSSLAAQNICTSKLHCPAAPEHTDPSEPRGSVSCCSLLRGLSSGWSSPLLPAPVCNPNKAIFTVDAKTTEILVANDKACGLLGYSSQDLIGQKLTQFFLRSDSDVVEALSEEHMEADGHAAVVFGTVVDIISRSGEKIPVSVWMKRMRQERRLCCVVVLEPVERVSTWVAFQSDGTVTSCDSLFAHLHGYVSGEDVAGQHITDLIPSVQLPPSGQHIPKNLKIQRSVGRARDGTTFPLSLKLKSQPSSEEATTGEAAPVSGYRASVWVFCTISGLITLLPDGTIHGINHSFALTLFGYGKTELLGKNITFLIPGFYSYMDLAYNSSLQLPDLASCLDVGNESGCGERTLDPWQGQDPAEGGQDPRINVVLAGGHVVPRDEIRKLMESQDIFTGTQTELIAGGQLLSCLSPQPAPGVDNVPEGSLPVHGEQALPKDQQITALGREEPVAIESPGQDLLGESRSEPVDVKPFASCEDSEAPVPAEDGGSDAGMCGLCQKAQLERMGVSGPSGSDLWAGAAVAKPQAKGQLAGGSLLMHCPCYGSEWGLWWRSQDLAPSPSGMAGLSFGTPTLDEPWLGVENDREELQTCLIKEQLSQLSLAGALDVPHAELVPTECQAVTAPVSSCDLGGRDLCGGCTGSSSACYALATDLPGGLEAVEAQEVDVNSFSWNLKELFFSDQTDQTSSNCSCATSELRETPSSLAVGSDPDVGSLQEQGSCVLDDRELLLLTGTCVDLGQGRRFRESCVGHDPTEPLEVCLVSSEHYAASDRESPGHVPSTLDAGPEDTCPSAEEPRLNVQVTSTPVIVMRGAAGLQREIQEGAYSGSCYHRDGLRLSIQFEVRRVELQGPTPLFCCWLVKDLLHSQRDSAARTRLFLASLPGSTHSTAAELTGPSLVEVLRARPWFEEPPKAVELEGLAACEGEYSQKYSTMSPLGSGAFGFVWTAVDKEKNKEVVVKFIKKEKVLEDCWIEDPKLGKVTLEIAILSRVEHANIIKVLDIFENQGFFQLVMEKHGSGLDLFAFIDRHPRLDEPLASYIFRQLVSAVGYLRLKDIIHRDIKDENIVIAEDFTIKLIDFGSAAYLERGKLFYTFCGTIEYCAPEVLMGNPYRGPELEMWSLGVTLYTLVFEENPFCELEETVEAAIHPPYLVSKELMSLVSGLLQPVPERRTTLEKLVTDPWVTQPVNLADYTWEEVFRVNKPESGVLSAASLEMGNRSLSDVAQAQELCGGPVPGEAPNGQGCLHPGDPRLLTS
# Sequence of Phosphorylase b kinase gamma catalytic chain, skeletal muscle/heart isoform (Homo sapiens) (Q16816 whole entry, looked up, canonical isoform): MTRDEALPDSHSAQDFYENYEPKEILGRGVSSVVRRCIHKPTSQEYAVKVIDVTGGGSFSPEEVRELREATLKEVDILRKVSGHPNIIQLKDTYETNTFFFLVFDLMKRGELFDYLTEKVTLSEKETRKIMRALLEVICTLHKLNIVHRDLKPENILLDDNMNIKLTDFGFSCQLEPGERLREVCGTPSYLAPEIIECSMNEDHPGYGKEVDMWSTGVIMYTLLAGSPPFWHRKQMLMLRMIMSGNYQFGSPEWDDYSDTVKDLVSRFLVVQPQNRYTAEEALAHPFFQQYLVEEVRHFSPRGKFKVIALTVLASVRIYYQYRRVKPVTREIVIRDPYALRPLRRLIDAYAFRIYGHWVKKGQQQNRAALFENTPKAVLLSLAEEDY
# Sequence of Serine/threonine-protein kinase pim-1 (Homo sapiens) (P11309 whole entry, looked up): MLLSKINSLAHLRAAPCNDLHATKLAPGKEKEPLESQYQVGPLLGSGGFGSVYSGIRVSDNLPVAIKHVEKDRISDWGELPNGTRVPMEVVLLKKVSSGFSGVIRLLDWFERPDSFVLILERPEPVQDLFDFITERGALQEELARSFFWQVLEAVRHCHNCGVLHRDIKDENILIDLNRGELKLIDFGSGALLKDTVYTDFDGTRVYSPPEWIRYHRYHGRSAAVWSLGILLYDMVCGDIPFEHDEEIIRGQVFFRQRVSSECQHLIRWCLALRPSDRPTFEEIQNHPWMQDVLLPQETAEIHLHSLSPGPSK
# Sequence of Serine/threonine-protein kinase MARK2 (Homo sapiens) (Q7KZI7 whole entry, the tested form may be a part): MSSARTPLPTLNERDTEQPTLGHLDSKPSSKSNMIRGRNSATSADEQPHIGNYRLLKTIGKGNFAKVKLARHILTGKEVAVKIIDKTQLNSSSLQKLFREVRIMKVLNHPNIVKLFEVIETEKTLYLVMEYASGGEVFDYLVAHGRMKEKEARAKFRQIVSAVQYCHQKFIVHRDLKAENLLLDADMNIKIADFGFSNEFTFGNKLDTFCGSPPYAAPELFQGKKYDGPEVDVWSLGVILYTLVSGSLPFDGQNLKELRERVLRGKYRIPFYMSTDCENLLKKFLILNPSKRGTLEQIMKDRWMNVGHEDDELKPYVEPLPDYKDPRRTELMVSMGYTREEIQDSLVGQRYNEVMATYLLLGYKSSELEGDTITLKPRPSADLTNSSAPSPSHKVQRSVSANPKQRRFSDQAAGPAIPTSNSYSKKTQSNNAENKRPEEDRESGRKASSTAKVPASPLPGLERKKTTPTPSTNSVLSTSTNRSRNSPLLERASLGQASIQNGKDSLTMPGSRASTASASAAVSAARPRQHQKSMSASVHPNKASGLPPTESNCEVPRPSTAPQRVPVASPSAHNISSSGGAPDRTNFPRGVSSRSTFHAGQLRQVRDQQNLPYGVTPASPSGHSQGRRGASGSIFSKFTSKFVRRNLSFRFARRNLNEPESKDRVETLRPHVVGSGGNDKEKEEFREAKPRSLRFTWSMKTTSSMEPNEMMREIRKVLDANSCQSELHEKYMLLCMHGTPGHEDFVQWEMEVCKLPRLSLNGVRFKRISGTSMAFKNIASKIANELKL
compound,measurement,setting,value
CNC(=O)c1cc(-c2ccc(F)cc2)cc(-c2ccc(S(=O)(=O)N3CCCC3)cc2)c1N,inhibition,[1],1.52%
same,inhibition,[2],0.47%
same,inhibition,[3],-0.16%
same,inhibition,[4],2.9%
same,inhibition,[5],4.24%
same,inhibition,[6],3.8%
same,inhibition,[7],3.18%
same,inhibition,[8],0.06%
same,inhibition,[9],0.44%
same,inhibition,[10],-0.39%
CCc1nn2ncccc2c1-c1ccnc(NC2CC2)n1,inhibition,[1],1.56%
same,inhibition,[2],1.03%
same,inhibition,[3],0.63%
same,inhibition,[4],1.42%
same,inhibition,[5],2.68%
same,inhibition,[6],2.15%
same,inhibition,[7],3.73%
same,inhibition,[8],0.19%
same,inhibition,[9],1.72%
same,inhibition,[10],0.29%
CCn1c(-c2nonc2N)nc2c(C#CC(C)(C)O)nc(OC[C@H](N)c3ccccc3)cc21,inhibition,[1],18.1%
same,inhibition,[2],-0.65%
same,inhibition,[3],8.04%
same,inhibition,[4],2.23%
same,inhibition,[5],-1.37%
same,inhibition,[6],2.76%
same,inhibition,[7],5.27%
same,inhibition,[8],1.54%
same,inhibition,[9],3.63%
same,inhibition,[10],0.71%
COc1cc(N2CCN(C(C)C)CC2)ccc1Nc1nc(Nc2ccc(F)cc2C(N)=O)c2cc[nH]c2n1,inhibition,[1],39.3%
same,inhibition,[2],-0.71%
same,inhibition,[3],2.69%
same,inhibition,[4],58.2%
same,inhibition,[5],78.1%
same,inhibition,[6],19.1%
same,inhibition,[7],64.7%
same,inhibition,[8],3.27%
same,inhibition,[9],25.3%
same,inhibition,[10],-0.44%
COc1cc2c(cc1Nc1nc(Nc3ccsc3C(N)=O)c3cc[nH]c3n1)N(C(=O)CN(C)C)CCC2(C)C,inhibition,[1],9%
same,inhibition,[2],-1.55%
same,inhibition,[3],-1.18%
same,inhibition,[4],18.5%
same,inhibition,[5],62%
same,inhibition,[6],5.83%
same,inhibition,[7],6.91%
same,inhibition,[8],68.4%
same,inhibition,[9],93.3%
same,inhibition,[10],2.12%
CC(C)COC(=O)c1ccc2c(c1)/C(=C/Nc1ccc(S(N)(=O)=O)cc1)C(=O)N2,inhibition,[1],70.5%
same,inhibition,[2],0.36%
same,inhibition,[3],2.64%
same,inhibition,[4],12.2%
same,inhibition,[5],50.5%
same,inhibition,[6],-1.63%
same,inhibition,[7],16.4%
same,inhibition,[8],3.92%
same,inhibition,[9],27.8%
same,inhibition,[10],0.83%
N#Cc1c(NC(=O)CN2CCOCC2)sc2c1CCCC2,inhibition,[1],1.25%
same,inhibition,[2],0.47%
same,inhibition,[3],0.86%
same,inhibition,[4],6%
same,inhibition,[5],9.65%
same,inhibition,[6],5.37%
same,inhibition,[7],6.47%
same,inhibition,[8],0.03%
same,inhibition,[9],0.16%
same,inhibition,[10],0.29%
COc1cc2ncn(-c3cc(OCc4ccccc4C(F)(F)F)c(C(=O)N(C)C)s3)c2cc1OC,inhibition,[1],-0.58%
same,inhibition,[2],-1.08%
same,inhibition,[3],0.41%
same,inhibition,[4],-0.58%
same,inhibition,[5],1.87%
same,inhibition,[6],-1.54%
same,inhibition,[7],-0.32%
same,inhibition,[8],0.36%
same,inhibition,[9],-0.31%
same,inhibition,[10],-0.26%
Fc1ccc(-c2nn3ccccc3c2-c2ccncc2)cc1,inhibition,[1],0.53%
same,inhibition,[2],-0.17%
same,inhibition,[3],-0.32%
same,inhibition,[4],2.42%
same,inhibition,[5],2.09%
same,inhibition,[6],0.28%
same,inhibition,[7],-0.7%
same,inhibition,[8],-0.39%
same,inhibition,[9],0.04%
same,inhibition,[10],-0.3%
O=C(Nc1n[nH]c2cc(-c3ccc(F)cc3)ccc12)C1CC1,inhibition,[1],2.24%
same,inhibition,[2],-0.52%
same,inhibition,[3],-1.02%
same,inhibition,[4],3.89%
same,inhibition,[5],6.4%
same,inhibition,[6],6.96%
same,inhibition,[7],2.35%
same,inhibition,[8],0.88%
same,inhibition,[9],3.11%
same,inhibition,[10],-0.18%
CCNC(=O)O[C@H]1CN[C@H](C#Cc2cc3ncnc(Nc4ccc(OCc5cccc(F)c5)c(Cl)c4)c3s2)C1,inhibition,[1],2.03%
same,inhibition,[2],0.27%
same,inhibition,[3],-1.53%
same,inhibition,[4],0.81%
same,inhibition,[5],0.44%
same,inhibition,[6],3.66%
same,inhibition,[7],0.88%
same,inhibition,[8],0.78%
same,inhibition,[9],0.26%
same,inhibition,[10],-0.1%
CCn1c(-c2nonc2N)nc2cnc(Oc3cccc(NC(=O)c4ccc(N(C)C)cc4)c3)cc21,inhibition,[1],11%
same,inhibition,[2],-0.49%
same,inhibition,[3],1.54%
same,inhibition,[4],-0.31%
same,inhibition,[5],2.21%
same,inhibition,[6],1.21%
same,inhibition,[7],-0.74%
same,inhibition,[8],0.69%
same,inhibition,[9],8.74%
same,inhibition,[10],-0.19%
Clc1ccc(-c2nn3ncccc3c2-c2ccnc(Nc3ccccc3)n2)cc1,inhibition,[1],0.63%
same,inhibition,[2],-0.14%
same,inhibition,[3],0.05%
same,inhibition,[4],1.22%
same,inhibition,[5],3.66%
same,inhibition,[6],0.85%
same,inhibition,[7],0.51%
same,inhibition,[8],0.13%
same,inhibition,[9],0.33%
same,inhibition,[10],0.34%
COc1cc(/C=N/Nc2ncnc3[nH]ncc23)ccc1O,inhibition,[1],17.5%
same,inhibition,[2],-0.24%
same,inhibition,[3],1.75%
same,inhibition,[4],4.58%
same,inhibition,[5],16.6%
same,inhibition,[6],4.03%
same,inhibition,[7],8.53%
same,inhibition,[8],1.55%
same,inhibition,[9],10.9%
same,inhibition,[10],0.15%
COc1ccc(CNC(=O)c2ccc(-c3cc(-c4nnc(C)o4)ccc3C)cc2)cc1,inhibition,[1],0.82%
same,inhibition,[2],2.29%
same,inhibition,[3],8.41%
same,inhibition,[4],3.84%
same,inhibition,[5],6.56%
same,inhibition,[6],3.12%
same,inhibition,[7],9.31%
same,inhibition,[8],1.62%
same,inhibition,[9],1.96%
same,inhibition,[10],2.9%
O=C(O[C@H]1CN[C@H](C#Cc2cc3ncnc(Nc4ccc(Cc5ccccc5)cc4)c3s2)C1)N1CCOCC1,inhibition,[1],0.4%
same,inhibition,[2],0.94%
same,inhibition,[3],0.47%
same,inhibition,[4],3.11%
same,inhibition,[5],3.13%
same,inhibition,[6],3.27%
same,inhibition,[7],2.45%
same,inhibition,[8],1.81%
same,inhibition,[9],0.55%
same,inhibition,[10],0.21%
Cc1ccc(O)cc1Nc1ccnc2cc(-c3ccccn3)ccc12,inhibition,[1],4.34%
same,inhibition,[2],0.71%
same,inhibition,[3],-0.05%
same,inhibition,[4],2.23%
same,inhibition,[5],9.36%
same,inhibition,[6],5.58%
same,inhibition,[7],2.55%
same,inhibition,[8],0.67%
same,inhibition,[9],3.79%
same,inhibition,[10],0.49%
COc1ccc(-c2cc3c(N)ncnc3o2)cc1,inhibition,[1],3.33%
same,inhibition,[2],1.26%
same,inhibition,[3],0.48%
same,inhibition,[4],0.47%
same,inhibition,[5],2.53%
same,inhibition,[6],-1.54%
same,inhibition,[7],-2.23%
same,inhibition,[8],-1.06%
same,inhibition,[9],2.3%
same,inhibition,[10],0.27%
NS(=O)(=O)c1ccc(Nc2ncc(-c3ccccc3)o2)cc1,inhibition,[1],7.59%
same,inhibition,[2],-0.04%
same,inhibition,[3],-0.31%
same,inhibition,[4],3.92%
same,inhibition,[5],18.4%
same,inhibition,[6],4.88%
same,inhibition,[7],7.08%
same,inhibition,[8],0.17%
same,inhibition,[9],0.64%
same,inhibition,[10],-0.58%
